High-throughput results (PubChem BioAssay)
IL1B secr inh – inflammasome signaling inhibition, IL-1 beta readout | THP-1 LPS/ATP IL-1B secretion, AlphaLISA, 16 h; hits give low values | activity change, % at 57.5 µM | 360,000 compounds, 4.7% hits | AID 743279; in the data active = activity change below about -50%; inconclusive = mostly about -30% to -49%
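Secreted IL-1B measured by AlphaLISA bead assay after 16 h compound exposure of THP-1 cells; compounds (final up to 57.5 uM) added 1 h before LPS (250 ng/mL) and ATP (1.25 mM) stimulation; lower signal means less secretion.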
TDP1 cell CPT – DT40-hTDP1 cell growth loss with CPT. chicken DT40 Tdp1-/-;hTDP1 cells + 20 nM CPT, ATP luminescence, 48 h. Potency, µM (series often up to 46.2 µM), most hits filed as inhibitors. 420,000 compounds, 12% hits. AID 686979; note: nearly all actives have a fitted effect of over 55% in size
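Chicken DT40 Tdp1-/- cells stably complemented with human TDP1 were seeded at 400 cells/well in medium containing 20 nM camptothecin, exposed to pin-transferred compounds, and grown at 37 °C for at least 48 hr. Viability was read as ATP luminescence.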
HepG2 tox – HepG2 cytotoxicity, counter-screen for TGF-b inhibitors | Potency, µM (doses to about 46.1 µM), most hits filed as cytotoxic | HepG2 CAGA-GFP viability, ATP luminescence, 18 h | 410,000 compounds, 0.76% hits
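CellTiter-Glo luminescence gave cytotoxicity after 18 hours at 37 degrees C. The cells were HepG2 CAGA-GFP in 1% FBS DMEM, stimulated with 500 pg/mL TGF-beta after compound addition. %Activity was normalised to no-cell wells (complete cell-killing) and DMSO (no toxicity), and curves were fitted and classified.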
TDP1 inh – inhibitors of human tyrosyl-DNA phosphodiesterase TDP1. Potency, µM (highest dose often 130 µM), hits mostly inhibitors. Q9NUW8. 350,000 compounds, 0.28% hits. recombinant TDP1, AlphaScreen DNA substrate cleavage; note: nearly all actives have a fitted effect of over 40% in size
Target sequence (Q9NUW8 whole entry, looked up): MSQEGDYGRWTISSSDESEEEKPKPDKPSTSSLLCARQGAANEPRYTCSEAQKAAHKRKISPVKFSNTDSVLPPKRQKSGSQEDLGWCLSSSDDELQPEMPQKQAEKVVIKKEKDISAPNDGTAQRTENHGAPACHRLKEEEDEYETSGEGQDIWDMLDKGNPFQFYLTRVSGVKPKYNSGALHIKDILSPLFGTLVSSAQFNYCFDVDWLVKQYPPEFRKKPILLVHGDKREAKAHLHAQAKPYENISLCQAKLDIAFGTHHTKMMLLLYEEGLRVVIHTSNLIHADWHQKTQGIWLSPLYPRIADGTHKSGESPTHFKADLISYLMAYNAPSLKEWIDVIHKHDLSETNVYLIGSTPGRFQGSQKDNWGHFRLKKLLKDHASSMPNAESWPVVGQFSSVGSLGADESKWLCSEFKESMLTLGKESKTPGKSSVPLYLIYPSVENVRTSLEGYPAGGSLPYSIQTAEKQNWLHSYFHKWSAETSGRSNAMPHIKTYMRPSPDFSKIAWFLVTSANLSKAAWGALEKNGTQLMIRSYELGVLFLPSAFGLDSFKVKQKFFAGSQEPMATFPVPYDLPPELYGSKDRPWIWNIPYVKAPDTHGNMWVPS
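Compounds were preincubated with Tdp1 (1 nM final) for 15 min at room temperature before substrate (15 nM final) started a 5 min reaction; beads (10 ug/ml final) were then added for 10 min before AlphaScreen detection.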
TGFb SMAD3 inh – TGF-b pathway inhibition. HepG2 CAGA-GFP TGF-b/SMAD3 reporter, GFP fluorescence, 18 h; TGF-beta stimulated, 500 pg/mL final. Potency, µM (series often up to 46.1 µM), actives largely listed as inhibitors. 410,000 compounds, 1.2% hits. AID 588855; note: nearly all actives have a fitted effect of over 65% in size
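HEPG2 CAGA-GFP, 1000 cells/well; 2 h settle, 37 C; cpd via pin tool; TGF-b 500 pg/mL final; 18 h, 37 C; GFP imaging ex488/em500-530; %Activity normalised to -TGF-b and +DMSO controls; CRC fit, curve class.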
TDP1 cell noCPT – qHTS for Inhibitors of human tyrosyl-DNA phosphodiesterase 1 (TDP1): qHTS in cells in absence of CPT; DT40 Tdp1-/- hTDP1 cells, no CPT, ATP luminescence, 48 h; Potency, µM (doses to about 46.2 µM), hits mostly inhibitors; 420,000 compounds, 15% hits; note: nearly all actives have a fitted effect of over 55% in size
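Stably hTDP1-transfected Tdp1-null chicken DT40 cells were treated with library compounds minus camptothecin and grown for at least 48 hr at 37 °C, after which cellular ATP was quantified by luminescence.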
Hits are given with their value; n = inactive; u = inconclusive; x = no result shown; ! = not confirmed by another sample; [ ] = remark or other dose. Shown are actives, neighbours in structure and some others; about 19% of the full set was active somewhere. Unless noted, calls come from the whole dose curve; as a rule, active = well fitted curve in the direction sought with a large enough effect; inconclusive = small, poorly fitted or top-dose-only effect, or another doubt; inactive = no such curve, though single readings can be large; an effect the other way counts as inactive or inconclusive.

SMILES | IL1B secr inh | TDP1 cell CPT | HepG2 tox | TDP1 inh | TGFb SMAD3 inh | TDP1 cell noCPT
O=C(CCNC(=O)OCC1c2ccccc2-c2ccccc21)NOCc1ccccc1 | n | 3.3µM | n | x | n | 4.1µM
COc1ccc(N2CCN(c3nc4ccc(C(=O)c5ccccc5)cc4n4cnnc34)CC2)cc1 | x | 16µM | n | n | n | n
CC1CCN(S(=O)(=O)c2ccc3c(c2)N(CC(=O)NCCCN2C(C)CCCC2C)C(=O)CO3)CC1 (stereo not drawn) | u | n | n | n | n | n
CCCn1c2ccccc2c2cnn(CC(=O)N(CCCOC(C)C)Cc3ccco3)c(=O)c21 | x | 16µM | n | n | u | 16µM
CCOc1ccc(S(=O)(=O)N2CCCCC2)cc1NC(=O)CN1C(=O)NC(CC)(c2ccccc2)C1=O (stereo not drawn) | n | u | n | n | n | u
O=C(NCCc1ccc(C(F)(F)F)cc1)c1ccc(Cl)nc1 | n | n | n | x | n | n
Cc1ccc(Cn2c(C(C)Nc3nc(-c4ccc(Cl)cc4)cs3)nc3cc(C(=O)NCCCO)ccc32)cc1 (stereo not drawn) | n | 10µM | n | x | u | 8.2µM
COc1ccccc1C#CC1=CC(=O)CC(C)(C)C1 | u | 16µM | n | x | n | 9.2µM
CCCCNc1nc(Oc2ccc(=O)n(C)n2)nc(N2CCOCC2)n1 | x | n | n | n | n | n
Cc1ccc(SCc2nc(-c3ccncc3)no2)cc1 | n | 5.8µM | n | n | n | 13µM
CC(=O)Nc1ccc(/C=C/C(=O)c2ccc(-n3nncc3-c3ccccc3)cc2)cc1 | x | 5.6µM | n | n | u | 10µM
c1ccc(C[C@H]2CN=C(Nc3ccccc3)N2CC2CCCCC2)cc1 | u | 16.4µM | n | n | n | u
Cc1nnc(SC(C)C(=O)N(C)C2CCCCC2)n1N (stereo not drawn) | n | n | n | n | n | n
O=C(COC(=O)c1ccc[nH]c1=O)Nc1cc(S(=O)(=O)N2CCCCCC2)ccc1Cl | n | n | n | n | n | n
O=C(CCNc1cccc(Cl)c1)c1cccs1 | n | 10.3µM | n | n | n | 14.6µM
O=c1c(-c2cccs2)nc2cncnc2n1Cc1ccc(F)cc1 | x | n | x | x | x | n
O=S(=O)(NCCCCCNS(=O)(=O)c1c(F)cccc1F)c1ccc2c(c1)OCCO2 | x | x | n | n | n | x
COc1cc(OC)c(OC)cc1/C=N/NC(=O)c1cnccn1 | n | n | n | n | n | n
CC(=O)Oc1cc2cccc(OC(C)=O)c(=O)c2c(OC(C)=O)c1OC(C)=O | n | 4.6µM | n | x | u | 18µM
Cc1ccc2nc(Cl)c3cc(C(=O)N4CCCCC4C)sc3c2c1 (stereo not drawn) | x | u | n | n | n | 23µM
COc1cccc(C(c2c(NC(=O)c3ccccc3)sc(C)c2C)N2CCN(C)CC2)c1 (stereo not drawn) | n | u | n | n | n | u
CCC1CCCCN1C(=O)Cn1c(=O)cc(C(F)(F)F)c2c(C)nn(C)c21 (stereo not drawn) | x | u | n | n | n | u
COCCCNC(=O)c1ccc(-n2c(-c3ccccc3)cc3c2CCC(C)C3)cc1 (stereo not drawn) | x | u | n | n | n | 16µM
CC(C)(C)c1ccc(C(=O)N(Cc2ccc(F)cc2)Cc2ccco2)cc1 | x | u | n | n | n | u
CCOc1ccccc1CNC(=O)C1CCN(S(=O)(=O)c2c(C)noc2/C=C/c2ccccc2F)CC1 | x | n | n | n | n | u
SMILES | IL1B secr inh | TDP1 cell CPT | HepG2 tox | TDP1 inh | TGFb SMAD3 inh | TDP1 cell noCPT
COC(=O)c1c(NC(=O)c2ccccc2)sc2c1CC(C)(C)NC2(C)C | n | n | n | x | n | n
COc1ccc(-c2sc3ccccc3c2-c2cc(OC)ccc2C=O)cc1 | n | u | x | x | x | 21µM
O=C(c1ccc(F)cc1Cl)N(c1ccccn1)C1CCCCC1 | n | 18.4µM | n | n | u | 14.6µM
CN(C)Cc1cc(O)c(CN(C)C)cc1O | n | 2.6µM | n | u | n | 3.7µM
COc1ccccc1NC(=O)c1c(-c2ccc(C)cc2)nnc2ccccc12 | x | 18µM | n | n | n | u
COCCn1c(SCC(=O)Nc2cc(C)cc(C)c2)nc2ccccc2c1=O | n | u | n | x | n | u
CCCCN(C(C)=O)c1c(CC)nc2ccc(C(=O)NCCOc3ccc(OC)cc3)cn12 | n | u | n | x | n | 13µM
CSc1ccc(Cn2c(C)c(C(=O)NCCC#N)sc2=O)cc1 | n | n | n | x | n | n
O=C(Nc1ccc(N2CCOCC2)c(Cl)c1)c1cc(F)c(F)cc1Cl | -58 | u | n | n | n | u
CCCCCCC(=O)Nc1nc(C)c(-c2csc(Nc3cc(OC)ccc3OC)n2)s1 | n | u | n | n | n | 18µM
CC(=O)c1cccc(NC(=O)c2ccc3c(c2)CCN3S(=O)(=O)c2ccccc2)c1 | n | 15µM | n | n | n | 21µM
CN(C)CCN1C(=O)c2ccccc2C1=O | n | n | n | n | n | n
CCc1cc(=O)oc2cc(OC(C)C(=O)NCc3ccccn3)ccc12 (stereo not drawn) | n | n | n | n | n | n
Cc1ccccc1Cn1c2ccccc2c2cnn(CC(=O)NCCCN3CCOCC3)c(=O)c21 | -72 | u | n | n | n | n
O=C(CN1CCN(Cc2ccc(F)cc2)CC1)Nc1nc2ccccc2s1 | n | n | n | x | u | 25.9µM
CCOc1ccccc1C(=O)N[C@H](C(=O)OCc1cc([N+](=O)[O-])cc2c1OCOC2)C(C)C | n | u | n | n | u | 16µM
CC1(c2nnc(-c3cccc(Cl)c3)o2)CC(c2ccc(OC(F)(F)F)cc2)=NO1 (stereo not drawn) | n | n | n | x | u | n
COCCN(C(=O)CCC(=O)Nc1ccccn1)C(C(=O)NCCC(C)C)c1ccc(C)cc1 (stereo not drawn) | n | n | n | x | n | n
O=C(C1CC1)N1CCC(c2nc(-c3ccc(S(=O)(=O)NCC4CCCO4)cc3)no2)CC1 (stereo not drawn) | n | 13µM | n | n | u | 14µM
COc1ccccc1CCCNC(=O)C1CCC(=O)N(CCc2ccc(Cl)cc2)C1 (stereo not drawn) | -51 | 18µM | n | n | n | 23µM
CC(=O)c1ccc(-c2nnc(CCC(=O)N3CCCC(C(=O)CC(C)C)C3)o2)s1 (stereo not drawn) | n | 13µM | n | n | n | u
